Bioassay records (PubChem BioAssay)
IP6K1 inh – inhibitors of human IP6K1. IP6K1 kinase, ADP-Glo luminescence, 2 h; active compounds read low. activity change, % (series mostly up to about 58 µM). 0.81% of 140,000 active; in the data active = activity change below about -25%; note: % is set by controls: 0 for no effect and ±100 for the full control effect
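ADP-Glo luminescence measures ADP made by human IP6K1 during a 2 h RT reaction with ATP/IP6 (mix at 1.3 mM/130 uM); top library doses 57.5 and 19.1 uM final.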
KDM5B inhibitor – KDM5B demethylase inhibition; KDM5B demethylase, FDH-coupled NADH fluorescence (FDH is formaldehyde dehydrogenase); Potency, µM (series often up to 57.7 µM), actives largely listed as inhibitors; 2.6% of 220,000 active; note: potency is the fitted concentration of half-maximal effect; 0% is about no effect; nearly all actives have a fitted effect of over 70% in size
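Inhibition is measured as reduced NADH fluorescence generation from FDH coupling to formaldehyde release. Truncated KDM5BΔAP at 200 nM final acts on H3K4me3 peptide (12.5 µM in substrate mix) in pH 7.5 HEPES buffer with Tween-20, 30 min, room temperature.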
SNCA expr inh – inhibitors of alpha-synuclein (SNCA) gene expression; HEK-293 SNCA-luciferase knock-in, luminescence, 24 h; Potency, µM (titrated, usually from 57.2 µM), inactives show top-dose activity change, negative = inhibition, actives largely listed as inhibitors; 0.17% of 140,000 active; AID 1671194;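 note: potency is the fitted concentration of half-maximal effect; plate controls were DMSO cells for no effect and cell-free wells for full effect; nearly all actives have a fitted effect of over 45% in size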
SNCA viab count – cell viability loss counter-screen | 0.12% of 150,000 active | Potency, µM (highest dose often 57.1 µM), for inactives: at the top dose activity change, negative = cytotoxicity, hits mostly cytotoxic | AID 1671193 | HEK-293-SNCA-luc viability, GF-AFC fluorescence, 24 h;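 note: potency is the fitted concentration of half-maximal effect; 0% = DMSO-treated cells and -100% = medium-only wells without cells; nearly all actives have a fitted effect of over 30% in size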
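HEK-293-SNCA-luc cells (1500/well) plated 24 h, then exposed 24 h to a dilution series; GF-AFC added 30 min at 37C, fluorescence 405/540 nm; normalised to medium-only and DMSO wells, Hill fit.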
IP6K1 conf – human IP6K1 inhibition, confirmatory. recombinant IP6K1 kinase, ADP-Glo luminescence, 2 h. AID 1645852. Potency, µM (highest dose often 49 µM), inactives show at the top dose activity change, negative = inhibition, hits mostly inhibitors. shares compounds with IP6K1 inh. 13% of 1,200 active; note: potency is the fitted concentration of half-maximal effect; % is set by controls: 0 for no effect and ±100 for the full control effect; nearly all actives have a fitted effect of over 65% in size
* = called active by the depositor; i = inactive; ? = inconclusive; nt = not tested or not shown; [ ] = another dose, or the depositor's remark. Sampled rows, rich in hits. Any-hit rate of the full collection: about 2.8%. Unless noted, calls come from the whole dose curve; as a rule, active = well fitted curve in the direction sought with a large enough effect; inconclusive = small, poorly fitted or top-dose-only effect, or another doubt; inactive = no such curve, though single readings can be large; an effect the other way counts as inactive or inconclusive.

SMILES	IP6K1 inh	KDM5B inhibitor	SNCA expr inh	SNCA viab count	IP6K1 conf
COc1ccccc1CCNC(=O)CCc1c(C)c2cc3c(C)c(C)oc3cc2oc1=O	-25*	?	-13%	3%	-13%
COc1cc(NC(=O)C(Cc2ccccc2)n2c(=O)[nH]c3ccccc3c2=O)cc(OC)c1 (stereo not drawn)	nt	i	nt	nt	nt
Cc1ccccc1Cn1ccc(NC(=O)C2=CC(c3ccc(F)cc3)=NS(=O)(=O)N2C)n1	nt	i	nt	nt	nt
O=C(Nc1noc2ccccc12)c1ccc(F)cc1	-48*	i	-75%	18%	?
N#CC(=Cc1ccc(O)c(O)c1)C(=O)NCc1ccccc1	nt	nt	-24%	-8%	?
Oc1ccc(/C=C/c2cc(O)cc(O)c2)cc1	-60*	nt	?	-12%	9.2µM*
Cc1nn(-c2ccccc2)c2c1C(C(C)C)N(C1CCN(C(=O)C3CCCC3)C1)C2=O (stereo not drawn)	34	nt	nt	nt	nt
O=C(Nc1ccccc1F)c1ccc(-c2ccccc2)s1	-30*	?	20%	18%	-12%
COc1ccccc1Nc1ncc2c(n1)CN(C(=O)Cc1ccc3c(c1)OCO3)CCN2	-2	?	0%[87.6 µM]	2%[87.6 µM]	nt
CCOC(=O)C1CCN(C(=O)Cn2nc(C)n3c(cc4cc(C)ccc43)c2=O)CC1	-35*	?	-18%	-9%	-25%
O=C(Nc1ccc2oc(-c3ccc(-c4ccccc4)cc3)nc2c1)c1ccco1	nt	i	nt	nt	nt
Cc1ccc(-c2nc(CNC(=O)C3CCNC3)[nH]c2-c2ccccn2)cc1 (stereo not drawn)	-9	i	15%	4%	nt
Cc1ccc(C2Cn3nnc(C(=O)N4CCC(C(=O)NC5CCC(C)CC5)CC4)c3CO2)cc1 (stereo not drawn)	-30*	i	5%	0%	-10%
Cc1cc(C(C)Nc2ccccc2C(=O)O)c2nc(N3CCOCC3)cc(=O)n2c1 (stereo not drawn)	1	nt	nt	-18%	-11%
Cc1cccc(C)c1NC(=O)CSc1nnc2[nH]c(=O)c(Cc3ccccc3)nn12	nt	i	nt	nt	nt
Cn1nc(C2CCNC2)c2c(C(=O)NCc3ccncc3)cc(C3CC3)nc21 (stereo not drawn)	-5	?	-14%	5%	nt
COc1ccc(NC(=O)Cn2nnc(C(=O)Nc3ccc(C)c(F)c3)c2N)cc1Cl	21	i	22%	-8%	nt
Cc1nn(-c2ccccc2)c2c1C(C)N(C1CCCN(C(=O)Nc3ccccc3)C1)C2=O (stereo not drawn)	8	nt	nt	nt	nt
CC(C)OCCCNC(=O)CCCN1C(=O)CCn2nc(-c3cccn3C)cc21	-34*	?	-1%	12%	11%
Cn1cnc2c(F)c(Nc3ccc(Br)cc3F)c(C(=O)NOCCO)cc21	12	nt	-3%	4%	-12%
COc1cccc(-c2ncc3c(n2)OCCN(c2ccccc2)C3=O)c1	-27*	28µM*	?	-8%[87.6 µM]	?
CC(=O)c1ccc(NC(=O)CSc2nnc(N)s2)cc1	-31*	i	145%	-3%	-16%
Cc1ccc([C@H]2Nc3ccc(S(=O)(=O)Nc4cccc(Cl)c4C)cc3[C@H]3C=CC[C@H]32)cc1	-27*	?	-10%	-19%	-5%
COc1cccc(Nc2ncc3c(n2)C(C)(C(=O)Nc2ccc(OC)nc2)CC3)c1 (stereo not drawn)	-11	?	-12%[87.6 µM]	-27%[87.6 µM]	nt
COc1ccc(-c2nc(CSCC(=O)N3CCN(c4cccc(C)c4C)CC3)c(C)o2)cc1OC	-26*	?	-15%	?	-8%
SMILES	IP6K1 inh	KDM5B inhibitor	SNCA expr inh	SNCA viab count	IP6K1 conf
COc1ccc(-c2cc(-c3cccc(C(N)=O)c3)cn3cncc23)cc1	-7	?	12%[87.6 µM]	-8%[87.6 µM]	nt
CCSc1oc(-c2ccccc2)nc1S(=O)(=O)c1ccc(F)cc1	nt	i	nt	nt	nt
COc1ccc(C(=O)N[C@@H]2CN(Cc3ccccc3)C[C@H]2CN(C)C)cn1	-17	nt	?	-10%	nt
N#Cc1c(O)c2c(-c3ccc(-c4ccccc4O)cc3)csc2[nH]c1=O	-46*	nt	0%	-34%	?
CCNc1ncnc2sc3c(c12)CCN(C(=O)CCOC)C3	-9	?	-14%	7%	nt
C=CCOc1c(OC)ccc2c1CN(C1CC1)C(=O)CCN2C[C@@H](O)COCc1ccccc1	-7	nt	nt	nt	nt
Cn1nc(C2CCCN2)c2c(C(=O)NCc3cccs3)cc(C3CC3)nc21 (stereo not drawn)	-4	?	88%	0%	nt
Cc1ccc(CN(Cc2ccco2)c2cnc(S(C)(=O)=O)nc2C(=O)Nc2ccc(Br)cc2)o1	-27*	?	-11%	27%	-11%
